High-throughput results deposited in PubChem by University of Kansas High Throughput Screening Laboratory.
Shown is part of a subset that was picked to be rich in hits.
mHTT-CaM PPI inh: mutant huntingtin-calmodulin interaction inhibitors – biochemical, AlphaScreen, primary screen | 190,000 compounds, 3.6% hits | inhibition, % at 15 µM | AID 1671202, 2021 | P42858 | AlphaScreen His-mHTT/GST-CaM binding, luminescence
Pf apPOL inh: Pf-apPOL inhibitors, biochemical, fluorescence; 210,000 compounds, 0.25% hits; AID 1794808, 2022; inhibition, % at 10 µM; Recombinant Pf-apPOL, molecular beacon fluorescence, 1.5 h; Plasmodium falciparum apicoplast DNA polymerase (apPOL)
Numbers stand for hits; - = inactive; . = no result shown. Cut-off read from the data, not from the text of the source: active = inhibition above about 50%; inactive = the rest.

SMILES | mHTT-CaM PPI inh | Pf apPOL inh
c1ccc(Cc2nc(N3CCOCC3)c3c4c(sc3n2)CCCC4)cc1 | - | -
CCn1cnnc1C1CCCN(Cc2cn[nH]c2-c2cccs2)C1 (centres undefined) | - | -
CC(C)(C)c1ccc(-c2cc(=O)c3cc(NC(=O)C4CCCCC4)ccc3o2)cc1 | - | -
COCCN(CCOC)S(=O)(=O)c1ccc(C(=O)Nc2nnc(C)o2)cc1 | - | -
CN(C)c1ccc(NC(=O)CCN2CCN(C3c4ccccc4-c4ccccc43)CC2)cc1 | 93 | -
CC(C)C1C(=O)N(Cc2cn(CC3CCCCC3)nn2)CCS(=O)(=O)N1Cc1ccc(-c2ccc(F)cc2)cc1 (centres undefined) | - | -
Cc1cc2[nH]c3c(c2cc1C)CC(NC(=O)C1CCCC1)CC3 (centres undefined) | - | -
Cc1ccc(C2CC(c3ccccc3)=Nc3ccccc3S2)cc1 (centres undefined) | . | -
CN(C)c1ccc(Nc2cc(N3CCOCC3)c3noc4c3c2C(=O)c2ccccc2-4)cc1 | - | -
Cc1ccc(SC[C@H](Cc2ccccc2)N2CC[C@@H](C)CCC2=O)cc1 | - | -
CC(C)S(=O)(=O)c1ccc(CC(=O)NCC(O)c2ccc(C(F)(F)F)cc2)cc1 (centres undefined) | - | -
COc1ccccc1-c1noc(C2CCCN2C(=O)Nc2cccc(Br)c2)n1 (centres undefined) | - | -
CN(C)c1ccc(CN2CCc3nc(Nc4ccc5c(c4)OCO5)ncc3C2)cc1 | - | -
CC(=O)NC(c1ccc(Cl)cc1Cl)c1cc(Cl)c2cccnc2c1O (centres undefined) | 100 | -
COCCN=C1Nc2ccccc2NC12CCCN(C(=O)Cc1c(F)cccc1Cl)C2 (centres undefined) | - | -
CC(C)c1[nH]nc2c1C(c1ccc(Br)s1)C(C#N)=C(N)O2 (centres undefined) | - | .
CN1CCN(C(=O)CN2C(=O)/C(=C/c3ccc(C(F)(F)F)cc3)Sc3ccccc32)CC1 | 51 | -
COc1ccc(NC(=O)[C@@H]2CC=C[C@@H]3CCN(Cc4ccc(Cl)c(Cl)c4)C(=O)[C@@H]32)cc1 | 96 | -
CCc1nnc(NC(=O)c2ccc(S(=O)(=O)N(C)C)cc2)o1 | - | -
CC(NC(=O)C1CCN(c2ccc(Cl)cc2Cl)C1=O)c1ccccc1 (centres undefined) | - | -
O=c1[nH]c2ccc(N=Cc3cc(Br)cc(Br)c3O)cc2[nH]1 | 61 | -
Cc1ccc(C(=O)N2CCC(CCNS(=O)(=O)c3ccc(F)cc3)CC2)cc1 | 53.2 | -
O=C1NC(=Nc2ccc(F)cc2)S/C1=C/c1ccc(O)c(O)c1 | 57 | -
Cc1ccc(-c2nc(C=Nc3ccccn3)c(O)o2)cc1 | - | -
Cc1ccc2c(c1)/C(=C/c1nc3ccccc3c(=O)n1-c1ccccc1[N+](=O)[O-])C(=O)N2 | 86 | -
SMILES | mHTT-CaM PPI inh | Pf apPOL inh
COc1ccc(CN2CCc3cc(OC)c(OC)cc3C2)cc1OC | - | -
CCOc1ccc(C2=NC3(CCN(C(C)=O)CC3)NC(c3cc(Cl)ccc3O)C2)cc1 (centres undefined) | - | -
Cc1cccc(NC(=O)CN2C(=O)C(c3ccc(F)cc3)=NC23CCCCCC3)c1 | - | -
Cc1ccc(OCC(=O)N2CCC(c3nc4ccncc4n3C)C2)cc1 (centres undefined) | - | -
Cc1ccc(CNC(=O)CN(C)S(=O)(=O)c2ccc3[nH]c4c(c3c2)CCCC4)cc1 | - | -
Cn1c(N2CCCC(C(=O)Nc3ccc4c(c3)OCCO4)C2)cc(=O)n(C)c1=O (centres undefined) | - | -
CNC(=O)Nc1ccc(C2(C(=O)N3CCN(c4cccc(Cl)c4)CC3)CCC2)cc1 | 67 | -
CC(=O)Nc1nc2ccccc2n1CCN(C)C | - | -
CN(C)c1cccc(C(=O)N2CCC(CCOc3ccc(F)cc3)CC2)c1 | 93.4 | -
O=C(C1CN(c2nc3ccccc3s2)C1)N1CCN(c2ccccn2)CC1 | - | -
COc1ccccc1C(=O)N1CCCC(c2ccnc(Nc3ccccc3C)n2)C1 (centres undefined) | 52 | -
COc1ccc(-c2nc3cccnc3n2C2CCN(C(=O)NCc3cccc(F)c3)C2)cc1 (centres undefined) | - | -
CS(=O)(=O)c1ccc(N2CC(c3nnc(NC(=O)c4cccs4)o3)CC2=O)cc1 (centres undefined) | 52.7 | -
C[C@@]12CCC=C[C@H]1[C@H](c1ccc3ccccc3c1Br)N(Cc1ccccc1)C2=O | 94 | -
COC(=O)c1ccc(N2CCN(C(C)C)CC2)c(NC(=O)CCc2ccccc2)c1 | - | -
COc1ccc(C(=O)ONc2ccc(N=O)cc2)c(OC)c1 | - | -
COc1ccc(Cl)cc1C(=O)N1CCC(c2nc(C(=O)N3CCCCC3)c(C)o2)CC1 | - | -
O=C(C[n+]1ccc2ccccc2c1)c1cc2ccccc2oc1=O | 85 | -
O=C(c1cccc(-c2nccnc2N2CCCC2)c1)N1CCN(c2ccccc2)CC1 | - | -
Cc1ccc(C=C2Oc3cc(O)ccc3C2=O)o1 | - | -
O=C(Cc1cccc(F)c1)N1CCCC(c2ccnc(Nc3ccccc3)n2)C1 (centres undefined) | 90 | -
CCCC(=O)NC(/C=C/c1ccccc1)c1cc([N+](=O)[O-])c2cccnc2c1O (centres undefined) | - | -
Cc1ccccc1CN1C(=O)/C(=C/C(=O)NCCCOC(C)C)Sc2ccccc21 | - | -
CCc1ccccc1N(CC(=O)NCc1ccc(OC)cc1)S(C)(=O)=O | - | -
CCC(=O)Nc1ccc(C)c(NC(=O)c2ccccc2)c1 | - | -
SMILES | mHTT-CaM PPI inh | Pf apPOL inh
COc1ccc(S(=O)(=O)N2CC3CC2CC3NC(=O)c2cccnc2)cc1Cl (centres undefined) | - | -
Cc1ccc(S(=O)(=O)NCCCC(=O)NCc2ccccc2)cc1 | - | -
COc1cccc(-c2nc(C3CCN(C(=O)Cc4c[nH]c5ccccc45)CC3)no2)c1 | 65.1 | -
CCOc1ccc(C2=C/C(=C\c3ccc(Br)o3)C(=O)O2)cc1 | 98.0 | -
CCC(=O)NC(c1ccc(N(C)C)cc1)c1ccc2cccnc2c1O (centres undefined) | 99.5 | -
O=C(c1ccoc1)N1CCC(Cc2nnc(-c3ccccc3)o2)CC1 | - | -
CCOc1ccc(S(=O)(=O)N=C2C=CC(=O)c3ccccc32)cc1 | 72.0 | -
O=C1NCCCn2cc(S(=O)(=O)Nc3ccc(C(F)(F)F)cc3)cc21 | - | -
COC(=O)c1cccc(C(=O)N2CCN(c3cc(C)ccc3C)CC2)n1 | - | -
Cc1cc(C)nc(SCC(=O)NCc2ccco2)n1 | - | -
C[N+](CCC#N)(CCC#N)Cc1ccccc1 | - | .
COCCNC(=O)Cn1nc(-c2ccc(Cl)cc2)c2ccccc2c1=O | - | 76.3
Cc1ccnc(NC(c2cccs2)c2ccc3cccnc3c2O)c1 (centres undefined) | 100.0 | -
CN(CC(=O)N1N=C(c2ccc(F)cc2)CC1c1ccc(F)cc1)C(=O)C1CCC1 (centres undefined) | - | -
COc1cccc(N2CCN(C(=O)C3CCN(c4cncnc4N(C)C)CC3)CC2)c1 | - | -
Cc1cccc(CN2CCc3c(cc(C(=O)NCc4ccco4)n3C)C2)c1 | 56.9 | -
